Measurements reported in ChEMBL document CHEMBL3988442, “University of Dundee, Small-Polar-MMV Screening Library” (2021).
The whole screen tested about 85,000 compounds, of which about 440 (0.52%) showed an effect of 50% or more. Only a selection was taken, and strong results are over-represented in it overall.

Assay: In vitro enzyme assay to detect hydrolysis of chlorophenol red-beta-D-[…] directly proportional to the number of Toxoplasma stably expressing beta-galactosidase
Assay type: functional, organism-based, Toxoplasma gondii
Parameters: scale not given: in the data most compounds retested in dose-response had high values

COc1ccccc1CNC(=O)C1=NN(c2ccc(C)cc2)C(=O)CN1
Percent Effect (10 µM): 57.58%

Cc1[nH]c2ccccc2c1-c1ccnc(NC[C@H](O)CO)n1
Percent Effect (10 µM): 15.34%

CN(C)c1ncc2c(n1)CN(C1CC(C)(C)NC(C)(C)C1)C2=O
Percent Effect (10 µM): -0.4714%

CCN1CCCC1CNC(=O)CN(C)S(C)(=O)=O (centres undefined)
Percent Effect (50 µM): -8.865%

Cl.NC(CC1CCCC1)c1ccccc1 (centres undefined)
Percent Effect (10 µM): -47.66%

O=C(c1ccc(COc2ccc(Cl)cc2)o1)N1N=CCC1(O)C(F)(F)F (centres undefined)
Percent Effect (10 µM): 95.68%

COc1ccc2[nH]cc(-c3ccnc(N4CCC(C)CC4)n3)c2c1
Percent Effect (10 µM): 11.49%

N#CCCNC(=O)CN1CCCC1
Percent Effect (50 µM): 96.45%

NS(=O)(=O)c1ccc2c(c1)N(CC(=O)NC1CC1)CC2
Percent Effect (50 µM): 3.074%

CC(C)(C)OC(=O)NCCC(=O)NCC(O)c1cccc(F)c1 (centres undefined)
Percent Effect (10 µM): -9.599%

Cc1cc(CN2CCC3(CC2)COC(COc2ccccn2)C3)no1 (centres undefined)
Percent Effect (10 µM): 96.36%

Cn1cc(C(=O)NC2CC(C)(C)OC2(C)C)cn1 (centres undefined)
Percent Effect (50 µM): 6.396%

CN(CCOCCO)CCOc1ccc(F)cc1
Percent Effect (50 µM): 15.3%

CCOC(=O)NCc1nn(CCN2CCCC2)c(=O)c2ccccc12
Percent Effect (10 µM): 7.365%

Cc1cc(NC(=O)NCCN2CCC(C)CC2)n(C)n1
Percent Effect (50 µM): -15.44%

CC(=O)c1sc(NCCc2ccccn2)nc1C
Percent Effect (50 µM): -25.25%

Cc1noc(C)c1COC1CCNC1 (centres undefined)
Percent Effect (50 µM): 7.368%

CC(=O)c1ccc(OCC(O)CNC2CCCC2)cc1 (centres undefined)
Percent Effect (50 µM): 6.61%

CCn1ncnc1C(C)NC(=O)c1cc(Cl)ccc1F (centres undefined)
Percent Effect (50 µM): 1.166%

C1CC(OC2CCOC2)CCN1 (centres undefined)
Percent Effect (50 µM): 3.071%

CN(C)C(=O)CNC(CO)c1ccc(Cl)c(F)c1 (centres undefined)
Percent Effect (50 µM): 52.18%

CC(C)S(=O)(=O)N1CCN(C(=O)c2cnn(C)c2Cl)CC1
Percent Effect (10 µM): 63.23%

O=S(=O)(CCN1CCCC1)c1ccc(Cl)cc1
Percent Effect (50 µM): 0.9615%

Cc1n[nH]c(SCCN)n1
Percent Effect (50 µM): 7.335%

CCC(=O)NC1CCCN(Cc2noc(C)n2)C1 (centres undefined)
Percent Effect (50 µM): 11.52%

Oc1cccc(-c2cc(C3CCN(Cc4cncnc4)C3)ccn2)c1 (centres undefined)
Percent Effect (10 µM): 0.5564%

Cc1csc(CNCc2c(C)nn(C)c2N2CCOCC2)n1
Percent Effect (10 µM): -26.69%

Cc1cc(CNc2ncnc3c2cnn3C)on1
Percent Effect (50 µM): -29.33%

O=c1cc(Cn2ccnc2)nc2n1CCCN(Cc1ccco1)C2
Percent Effect (10 µM): -0.8368%

O=C(Nc1cccc(F)c1)NC1CCN(Cc2ccncc2)CC1
Percent Effect (10 µM): 6.4%

Cn1cc(CN2C[C@@H]3COC[C@@H](C(=O)N4CCCCO4)[C@@H]3C2)cn1.O=C(O)C(F)(F)F.O=C(O)C(F)(F)F
Percent Effect (10 µM): 0.4992%

COc1c(CNCCCNS(C)(=O)=O)c(C)nn1C
Percent Effect (50 µM): -17.44%

N#Cc1c(Cl)nsc1NCc1cccnc1OCC(F)(F)F
Percent Effect (10 µM): 25.91%

Cc1ccc(CN(CCCn2ccnc2)Cc2cccs2)s1.O=C(O)CC(O)(CC(=O)O)C(=O)O
Percent Effect (10 µM): 13.55%

NC(=O)CN(CCCO)Cc1ccccc1
Percent Effect (50 µM): -1.308%

CCCN(CCOC)CC(=O)N(C)C
Percent Effect (50 µM): 8.072%

Clc1ccc(CSc2cnn[nH]2)s1
Percent Effect (50 µM): -14.75%

Cc1ccc(S(=O)(=O)N2CCNC(=O)C2)cc1C(N)=O
Percent Effect (50 µM): 3.593%

CC(O)CN1CCN(Cc2cccc(C(=O)N3CCCCC3)c2)CC1 (centres undefined)
Percent Effect (10 µM): 67.87%

O=C(OCCOc1cccnc1)C1CC1
Percent Effect (50 µM): 43.8%

COc1ccc(CCC(=O)NCCNC(C)=O)cc1
Percent Effect (50 µM): 21.36%

CCS(=O)(=O)N1CCN(C(=O)c2cnc3[nH]nc(C)c3c2)CC1
Percent Effect (10 µM): -8.634%

NS(=O)(=O)c1cccnc1NC1CCc2ccccc21 (centres undefined)
Percent Effect (50 µM): 16.24%

O=C(CNC1(CO)CCOCC1)Nc1cccc(F)c1
Percent Effect (50 µM): -18.29%

Cn1cc(NC(=O)CSc2nccn2C)cn1
Percent Effect (50 µM): 23.13%

CC1(C)CCCN(C(=O)CCS(C)(=O)=O)CC1
Percent Effect (50 µM): -2.783%

CCCOc1ccc(Cl)cc1NC(=O)NCCC(=O)N(C)C
Percent Effect (10 µM): 15.25%

CNCC(=O)Nc1cc(Cl)ccc1OC
Percent Effect (50 µM): -3.261%

NCc1cccc(-c2ccccn2)n1
Percent Effect (50 µM): 73.75%

O=C1CNCN1Cc1ccccc1
Percent Effect (50 µM): 2.533%

CC(CCc1ccc(O)cc1)NCCN1CCOCC1 (centres undefined)
Percent Effect (50 µM): -1.81%

COc1ccc(NC(=O)Cn2nc(C)c(C(C)=O)c2C)cc1
Percent Effect (10 µM): 89.45%

CCCc1nc(NCCc2ccccc2)c2c(n1)c(C)nn2CC
Percent Effect (10 µM): 68.81%

O=C(O)C(F)(F)F.O=S(=O)(C1CC1)N1CCOCC2(CCN(c3ccccn3)C2)C1 (centres undefined)
Percent Effect (10 µM): -7.77%

Cc1cc(NCCO)nc(N2CCN(C)CC2)c1C#N
Percent Effect (10 µM): -10.98%

CC(=O)c1cccc(OCC(=O)Nc2cc(C)on2)c1
Percent Effect (50 µM): 98.67%

CC(NC(=O)NCCCN1CCCCCC1=O)c1nncn1C (centres undefined)
Percent Effect (10 µM): 20.07%

NCC(=O)N1CCCC(CCc2ccc(F)c(F)c2)C1 (centres undefined)
Percent Effect (50 µM): 39.41%

O=C(COc1ccc2c(c1)OCO2)NCc1ccco1
Percent Effect (10 µM): -39.93%

OC1CCN(c2ccnc(NCCN3CCc4ccccc4C3)n2)C1 (centres undefined)
Percent Effect (10 µM): -7.659%

COc1cc(Cl)ccc1CN
Percent Effect (50 µM): 12.35%

Cc1cc(S(C)(=O)=O)c(C)c(S(=O)(=O)NC2CCCC2)c1
Percent Effect (10 µM): -4.298%

CNC(=O)NCc1cccnc1OC1CCCC1
Percent Effect (50 µM): 56.84%

CNC(=O)CN(C)C(=O)CCc1ccc(Br)cc1F
Percent Effect (50 µM): 0.9597%

CC(C)CNC(=O)CSc1n[nH]c(-c2ccccn2)n1
Percent Effect (50 µM): 52.47%

CCN(CC)C(=O)CN(C)C(=O)Cc1cccc(F)c1
Percent Effect (50 µM): 1.744%

NCCCNS(=O)(=O)c1ccc(Cl)cc1
Percent Effect (50 µM): -0.1272%

CC(CC(=O)NCCCS(N)(=O)=O)c1cccc(F)c1 (centres undefined)
Percent Effect (50 µM): 3.903%

NC(=O)C(Cc1ccccc1)NS(=O)(=O)Cc1ccccc1Cl (centres undefined)
Percent Effect (10 µM): 50.03%

Cl.c1csc(-c2noc(C3CNC3)n2)c1
Percent Effect (10 µM): 42.66%

CCOc1cccc(NC(=O)NCCN(C)C)n1
Percent Effect (50 µM): -13.49%

c1cn(C2CCNC2)nn1 (centres undefined)
Percent Effect (50 µM): -13.42%

COCCC1(CO)CCCN(CC(N)=O)C1 (centres undefined)
Percent Effect (50 µM): 0.1422%

O=c1cc(CN2CCOCC2)nc2sccn12
Percent Effect (50 µM): 2.592%

COc1c(C(=O)NCC2CCCO2)nnn1Cc1ccccc1 (centres undefined)
Percent Effect (10 µM): 62.42%

COc1cccc2c1N(CC(=O)N1CCC1)CCC2
Percent Effect (50 µM): -0.7135%

O=C(NCCCNCc1ccccc1)c1ccco1
Percent Effect (50 µM): -4.419%

CCc1cccc(OCC(=O)N2CCCC(n3cncn3)C2)c1 (centres undefined)
Percent Effect (10 µM): 61.63%

CCN1CC2(CC1=O)CN(Cc1ccsc1)CCN(C(=O)C(C)C)C2.O=C(O)C(F)(F)F (centres undefined)
Percent Effect (10 µM): -7.478%
